# Experimental data reported in PubChem BioAssay (NCATS).
# Values joined by “and” are separate entries in the source; they are usually repeats but may differ in a detail not shown here. Equal entries are not always repeated. Results filed as inconclusive are left out. A call without a number means that no potency is given here. A number with no mark means an inactive call. Active and inactive are the calls of the source. The call rests on the fitted dose curve; in most records, active means well fitted curve in the direction sought with a large enough effect; inconclusive means small, poorly fitted or top-dose-only effect, or another doubt; inactive means no such curve, though single readings can be large; an effect the other way counts as inactive or inconclusive. Where a SMILES comes first, the peptide text is derived from it.
# How the values were obtained:
# [1] = target: Cytochrome P450 3A7 (Homo sapiens) (UniProt P24462); assay: Cytochrome P450 family 3 subfamily A member 7 (CYP3A7) small molecule antagonists: luciferase biochemical qHTS assay (AID 1963596); further: nearly all actives have a fitted effect of over 40% in size
# How it was run: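 P450-Glo luminescent assay: CYP3A7 enzyme converts a proluciferin substrate to luciferin, detected by luciferase reagent; light proportional to activity. Compounds in DMSO preincubated 10 min with enzyme-substrate mix at room temperature, then NADPH regeneration added for 1 h.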
# [2] = Viability qHTS for spleen associated tyrosine kinase inhibitor (SYKi) naive MV4-11 cells (AID 1963823); further: nearly all actives have a fitted effect of over 40% in size; further: potency means the concentration at half of the fitted maximal effect
# How it was run: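 Cells: MV4-11, SYK inhibitor naive, 500 per well. Treatment: library compounds, 72 hr, 37 C, 5% CO2. Read-out: CellTiter-Glo luminescence after 10 min RT.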
# [3] = Viability qHTS for spleen associated tyrosine kinase inhibitor (SYKi) drug resistant MV4-11 cells (AID 1963824); further: nearly all actives have a fitted effect of over 35% in size; further: potency means the concentration at half of the fitted maximal effect
# How it was run: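 SYK inhibitor-resistant MV4-11 AML cells, 500 per well, added to predispensed compounds and incubated 72 hr at 37 C, 5% CO2. Viability measured by CellTiter-Glo luminescence after 10 min at room temperature.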
# [4] = Cellular viability qHTS for adrenocortical cancer (ACC) cell line NCI-H295R (AID 1963990); further: nearly all actives have a fitted effect of over 60% in size; further: potency means the concentration at half of the fitted maximal effect
# How it was run: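 Adrenocortical carcinoma cells, suspended at 300 000 cells/mL in serum-free DMEM plus ITS, rested overnight before pin transfer of compound. After two days' incubation, ATP-dependent luminescence was recorded and curve-fitted.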
# [5] = Cellular viability qHTS for adrenocortical cancer (ACC) cell line SW-13 (AID 1963989); conditions: SW-13 ACC cells viability, CellTiter-Glo, 48 h; activity (max response): hits give low values; further: nearly all actives have a fitted effect of over 65% in size; further: potency means the concentration at half of the fitted maximal effect;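 on activity (max response): cells grown in serum-free medium with ITS supplement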
# How it was run: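 IC50 and maximal-response values come from four-parameter logistic fits of titration data. SW-13 cells in serum-free medium received compounds (up to 46 uM final) for 48 h before CellTiter-Glo luminescence.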
# [6] = Quantitative highthroughput screen to assess conditional lethalithy of NOMO1 cells grown in RPMI1640 with untreated serum (RPMI+s) (AID 1963876); further: nearly all actives have a fitted effect of over 35% in size
# How it was run: (§1)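 Each medium arm—HPLM with 10% dialyzed FBS, or RPMI1640 with 5 mM glucose and 10% untreated or dialyzed FBS—was screened against an 11-point, 3-fold compound titration for 48 h at 37 °C, with CellTiter-Glo luminescence as endpoint.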
# [7] = Quantitative highthroughput screen to assess conditional lethalithy of NOMO1 cells grown in RPMI1640 with dialyzed fetal bovine serum (RPMI+ds) (AID 1963877); further: series mostly up to about 46 µM; nearly all actives have a fitted effect of over 30% in size
# How it was run: as §1
# [8] = Quantitative highthroughput screen to assess conditional lethalithy of NOMO1 cells grown in Human Plasma-Like Medium with dialyzed fetal bovine serum (HPLM+ds) (AID 1963878); further: nearly all actives have a fitted effect of over 35% in size
# How it was run: as §1
# [9] = Quantitative highthroughput screen to assess conditional lethalithy of P12 Ichikawa cells grown in Human Plasma-Like Medium with dialyzed fetal bovine serum (HPLM+ds) (AID 1963879); conditions: Potency: viability; further: series mostly up to about 46 µM; nearly all actives have a fitted effect of over 35% in size
# How it was run: as §1
# [10] = Quantitative highthroughput screen to assess conditional lethalithy of P12 Ichikawa cells grown in RPMI1640 with dialyzed fetal bovine serum (RPMI+ds) (AID 1963880); conditions: Potency: P12-Ichikawa viability; further: nearly all actives have a fitted effect of over 35% in size; further: potency means the concentration at half of the fitted maximal effect
# How it was run: as §1
# [11] = Quantitative highthroughput screen to assess conditional lethalithy of P12 Ichikawa cells grown in RPMI1640 with untreated serum (RPMI+s) (AID 1963881); conditions: Potency: viability
# How it was run: as §1
# [12] = Quantitative highthroughput screen to assess conditional lethalithy of SEM cells grown in Human Plasma-Like Medium with dialyzed fetal bovine serum (HPLM+ds) (AID 1963882); further: nearly all actives have a fitted effect of over 35% in size; further: potency means the concentration at half of the fitted maximal effect; on Viability: series mostly up to about 46 µM
# How it was run: as §1
# [13] = Quantitative highthroughput screen to assess conditional lethalithy of SEM cells grown in RPMI1640 with unreated serum (RPMI+s) (AID 1963883); further: nearly all actives have a fitted effect of over 35% in size; further: potency means the concentration at half of the fitted maximal effect
# How it was run: as §1
# [14] = Quantitative highthroughput screen to assess conditional lethalithy of SEM cells grown in RPMI1640 with dialyzed fetal bovine serum (RPMI+ds) (AID 1963884)
# How it was run: as §1
# Sequence of Cytochrome P450 3A7 (Homo sapiens) (P24462 whole entry, looked up): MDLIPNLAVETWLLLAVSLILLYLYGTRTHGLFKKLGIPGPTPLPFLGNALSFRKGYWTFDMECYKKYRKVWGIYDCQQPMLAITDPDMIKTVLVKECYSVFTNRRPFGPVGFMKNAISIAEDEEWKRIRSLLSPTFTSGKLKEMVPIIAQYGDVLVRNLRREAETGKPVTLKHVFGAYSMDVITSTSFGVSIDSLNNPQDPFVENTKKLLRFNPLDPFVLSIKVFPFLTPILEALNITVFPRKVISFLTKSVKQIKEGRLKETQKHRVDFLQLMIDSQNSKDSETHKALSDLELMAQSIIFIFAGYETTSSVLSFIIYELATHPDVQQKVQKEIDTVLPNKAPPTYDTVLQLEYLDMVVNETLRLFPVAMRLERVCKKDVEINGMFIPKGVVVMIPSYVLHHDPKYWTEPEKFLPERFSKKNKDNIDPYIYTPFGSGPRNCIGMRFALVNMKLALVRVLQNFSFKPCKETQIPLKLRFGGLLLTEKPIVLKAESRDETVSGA
smiles,measurement,setting,value
C[N+](C)(C)CCOC(N)=O,Potency,[1],inactive
same,Potency,[2],inactive
same,Potency,[3],inactive
same,Potency,[4],inactive
C[C@H]1COc2c(C3(N)CC3)c(F)cc3c(=O)c(C(=O)O)cn1c23,Potency,[1],inactive
same,Potency,[2],inactive
same,Potency,[3],inactive
same,activity (max response),[5],-1.24%
same,Potency,[4],inactive
CN(C)[C@@H]1C(=O)C(C(N)=O)=C(O)[C@@]2(O)C(=O)C3=C(O)c4c(O)cccc4C[C@H]3C[C@@H]12,Potency,[1],inactive
same,Potency,[2],inactive
same,Potency,[3],inactive
same,Potency,[4],inactive
CCCCCCCCCCCCCCCCCCO,Potency,[1],inactive
same,Potency,[2],inactive
same,Potency,[3],inactive
same,Potency,[4],inactive
CC(C)(C)c1ccc(C(O)CCCN2CCC(C(O)(c3ccccc3)c3ccccc3)CC2)cc1 (centres undefined),Potency,[1],inactive
same,Potency,[2],21.1 µM (active)
same,Potency,[3],11.9 µM (active)
same,Potency,[4],4.11 µM (active)
CCn1ccc(NS(=O)(=O)c2ccc(N)cc2)nc1=O,Potency,[1],inactive
same,Potency,[2],inactive
same,Potency,[3],inactive
same,Potency,[4],inactive
C=CCOc1ccccc1OCC(O)CNC(C)C (centres undefined),Potency,[1],inactive
same,Potency,[2],inactive
same,Potency,[3],inactive
same,Potency,[4],inactive
O=C(O)CCCCC(=O)O,Potency,[1],inactive
same,Potency,[2],inactive
same,Potency,[3],inactive
same,activity (max response),[5],10.5%
same,Potency,[4],inactive
COc1cc(/C=C/C(N)=O)cc(OC)c1OC,Potency,[1],inactive
same,Potency,[2],inactive
same,Potency,[3],inactive
same,Potency,[4],inactive
CC(=O)Oc1cccc(C)c1,Potency,[1],inactive
same,Potency,[2],inactive
same,Potency,[3],inactive
same,Potency,[4],inactive
CC(C)=CCNc1ncnc2c1ncn2[C@@H]1O[C@H](CO)[C@@H](O)[C@H]1O,Potency,[1],inactive
same,Potency,[2],0.82 µM (active)
same,Potency,[3],0.58 µM (active)
same,Potency,[4],7.31 µM (active)
Cc1scc2c1N(C(=O)CN1CCN(C)CC1)c1ccccc1NC2=O,Potency,[1],inactive
same,Potency,[2],inactive
same,Potency,[3],inactive
same,activity (max response),[5],2.88%
same,Potency,[4],inactive
NCC1CCC(C(=O)Oc2ccc(CCC(=O)O)cc2)CC1 (centres undefined),Potency,[1],inactive
same,Potency,[2],inactive
same,Potency,[3],inactive
same,activity (max response),[5],3.63%
same,Potency,[4],inactive
O=Cc1ccccc1C=O,Potency,[1],inactive
same,Potency,[2],inactive
same,Potency,[3],inactive
same,activity (max response),[5],0.792%
same,Potency,[4],inactive
Cc1nc(-c2cn3c(n2)-c2ccc(-c4cnn(C(C)(C)C(N)=O)c4)cc2OCC3)n(C(C)C)n1,Potency,[1],inactive
same,Potency,[2],0.148 µM (active)
same,Potency,[3],2.59 µM (active)
same,Potency,[4],2.51 µM (active)
CC(=O)N[C@@H](CO)C(=O)N[C@@H](CC(=O)O)C(=O)N[C@@H](CCCCN)C(=O)N1CCC[C@H]1C(=O)O (Ac-SDKP-OH),Potency,[1],inactive
same,Potency,[2],inactive
same,Potency,[3],inactive
same,Potency,[4],inactive
NS(=O)(=O)c1ccc(C(=O)O)cc1,Potency,[1],inactive
same,Potency,[2],inactive
same,Potency,[3],inactive
same,Potency,[4],inactive
CC(C)(C)c1cc(C=O)cc(C(C)(C)C)c1O,Potency,[1],inactive
same,Potency,[2],inactive
same,Potency,[3],inactive
same,Potency,[4],inactive
COC(=O)C1=C(C)NC(C)=C(C(=O)OCCN2CCN(C(c3ccccc3)c3ccccc3)CC2)C1c1cccc([N+](=O)[O-])c1 (centres undefined),Potency,[1],inactive
same,Potency,[2],11.9 µM (active)
same,Potency,[6],inactive
same,Potency,[7],inactive
same,Potency,[8],inactive
same,Potency,[9],inactive
same,Potency,[10],inactive
same,Potency,[11],inactive
same,Potency,[12],inactive
same,Potency,[13],inactive
same,Potency,[14],inactive
same,Potency,[5],4.47 µM (active)
same,Potency,[4],3.98 µM (active)
C=CCc1ccccc1OCC(O)CNC(C)C (centres undefined),Potency,[1],inactive
same,Potency,[2],inactive
same,activity (max response),[5],1.07%
OC(CN1CCC(Cc2ccc(F)cc2)CC1)c1ccc(Cl)cc1 (centres undefined),Potency,[1],inactive
same,Potency,[2],5.31 µM (active)
same,Potency,[6],inactive
same,Potency,[7],inactive
same,Potency,[9],inactive
same,Potency,[10],inactive
same,Potency,[11],inactive
same,Potency,[12],inactive
same,Potency,[13],inactive
same,Potency,[14],inactive
same,activity (max response),[5],-8.69%
same,Potency,[4],inactive
CC[C@H]1CN2CCc3cc(OC)c(OC)cc3[C@@H]2C[C@@H]1C[C@H]1NCCc2cc(OC)c(OC)cc21,Potency,[1],inactive
same,Potency,[2],106 nM (active) and 83.3 nM (active)
same,Potency,[3],133 nM (active) and 93.4 nM (active)
same,Potency,[4],146 nM (active) and 282 nM (active)
NC1CCN(c2nc3c(cc2F)c(=O)c(C(=O)O)cn3-c2ccc(F)cc2F)C1 (centres undefined),Potency,[1],inactive
same,Potency,[2],inactive
same,Potency,[3],inactive
same,Potency,[4],inactive
c1ccc2c(-c3cnn4cc(-c5ccc(N6CCNCC6)cc5)cnc34)ccnc2c1,Potency,[1],inactive
same,Potency,[2],0.525 µM (active)
same,Potency,[13],5.26 µM (active)
same,Potency,[5],3.98 µM (active)
same,Potency,[4],3.16 µM (active)
NC(=O)c1cccnc1,Potency,[1],inactive
same,Potency,[2],inactive
same,Potency,[6],inactive
same,Potency,[7],inactive
same,Potency,[8],inactive
same,Potency,[9],inactive
same,Potency,[10],inactive
same,Potency,[11],inactive
same,Potency,[12],16.6 µM (active)
same,activity (max response),[5],-8.19% and 2.22%
same,Potency,[4],inactive
Cc1cc(C(C)(C)C)cc(C)c1CC1=NCCN1,Potency,[1],inactive
same,Potency,[2],3.72 µM (active)
same,Potency,[9],inactive
same,Potency,[10],inactive
same,Potency,[13],inactive
same,Potency,[14],inactive
same,activity (max response),[5],-1.59% and -10.9%
same,Potency,[4],inactive
O=c1[nH]cnc2c1ncn2[C@H]1CC[C@@H](CO)O1,Potency,[1],inactive
same,Potency,[2],inactive
same,Potency,[10],16.6 µM (active)
same,Potency,[12],18.7 µM (active)
same,Potency,[14],inactive
same,activity (max response),[5],1.58%
same,Potency,[4],inactive
